Inhibition data for 15 compounds are collected here from PubChem BioAssay.

Each structure is given as a SMILES string. Several values for one entry are separate records, joined by “and”; a condition that tells them apart may be missing. Equal entries are not always repeated. Unmarked numbers belong to inactive results. Activity calls are given as the source filed them. Rule as the data show it, unless noted: active = inhibition above about 30%; inactive = the rest.

For test [1], the target named is Nuclear receptor coactivator 3 (Homo sapiens) (UniProt Q9Y6Q9). The experiment in a line: SRC3 coactivator transcriptional activity inhibitors, confirmation, cell-based, luminescence, quadruplicate (AID 588792;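 active = mean inhibition over 43.08%, the solvent-only control mean plus 3 SD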;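 also: 0% = DMSO treated cells and 100% = gossypol at 36 µM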). The note with it: HEK293 GAL4-SRC3 luciferase reporter, at 3.6 µM, active compounds read high. (A reporter such as luciferase makes a cellular process visible.)
Chain of Nuclear receptor coactivator 3 (Homo sapiens) (Q9Y6Q9 whole entry, looked up, the tested form may be a part): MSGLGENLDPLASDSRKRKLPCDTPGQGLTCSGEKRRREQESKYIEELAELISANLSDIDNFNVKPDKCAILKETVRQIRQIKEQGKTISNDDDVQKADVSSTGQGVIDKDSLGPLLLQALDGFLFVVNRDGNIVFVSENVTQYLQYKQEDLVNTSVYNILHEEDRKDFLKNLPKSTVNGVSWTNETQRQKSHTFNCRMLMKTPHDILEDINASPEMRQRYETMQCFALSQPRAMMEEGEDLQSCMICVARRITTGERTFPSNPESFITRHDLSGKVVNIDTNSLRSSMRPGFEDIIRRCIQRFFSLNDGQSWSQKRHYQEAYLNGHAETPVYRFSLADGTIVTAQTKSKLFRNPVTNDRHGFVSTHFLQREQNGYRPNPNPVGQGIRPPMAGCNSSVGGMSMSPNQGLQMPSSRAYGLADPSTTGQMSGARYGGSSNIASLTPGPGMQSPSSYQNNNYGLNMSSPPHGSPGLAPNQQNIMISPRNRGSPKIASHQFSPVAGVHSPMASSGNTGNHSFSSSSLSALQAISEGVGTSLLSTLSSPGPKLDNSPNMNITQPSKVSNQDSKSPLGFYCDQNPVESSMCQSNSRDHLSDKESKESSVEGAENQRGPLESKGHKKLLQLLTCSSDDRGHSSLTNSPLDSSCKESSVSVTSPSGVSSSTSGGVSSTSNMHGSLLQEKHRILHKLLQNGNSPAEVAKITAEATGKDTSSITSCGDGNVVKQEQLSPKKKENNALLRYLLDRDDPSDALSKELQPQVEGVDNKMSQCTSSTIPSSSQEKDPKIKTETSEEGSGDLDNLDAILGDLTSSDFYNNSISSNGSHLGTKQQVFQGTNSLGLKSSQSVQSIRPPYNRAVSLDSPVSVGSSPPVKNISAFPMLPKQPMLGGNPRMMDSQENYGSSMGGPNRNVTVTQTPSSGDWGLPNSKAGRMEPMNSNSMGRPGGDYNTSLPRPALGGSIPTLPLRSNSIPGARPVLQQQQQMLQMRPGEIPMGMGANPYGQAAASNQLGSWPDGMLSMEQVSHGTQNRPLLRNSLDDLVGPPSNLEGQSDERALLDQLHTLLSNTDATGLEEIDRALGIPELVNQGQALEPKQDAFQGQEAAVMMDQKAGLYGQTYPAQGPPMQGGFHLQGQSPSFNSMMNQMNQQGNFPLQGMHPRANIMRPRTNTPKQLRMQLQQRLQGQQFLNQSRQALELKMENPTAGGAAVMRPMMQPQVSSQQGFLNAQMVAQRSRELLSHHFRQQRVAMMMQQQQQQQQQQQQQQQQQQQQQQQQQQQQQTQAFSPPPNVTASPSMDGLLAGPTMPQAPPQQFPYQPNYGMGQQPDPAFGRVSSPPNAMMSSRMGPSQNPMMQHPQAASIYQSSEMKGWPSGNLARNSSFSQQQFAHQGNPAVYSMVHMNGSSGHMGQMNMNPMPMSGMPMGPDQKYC
Test [2] has as its system transactivating tegument protein VP16 (Human herpesvirus 1), Gal4-VP16 luciferase reporter. In words: VP16 transactivation inhibitors, counter-screen for SRC3 inhibitor project, cell-based, luminescence, high throughput (AID 588794). Conditions: mammalian cells, VP16-driven luciferase reporter luminescence; at 3.6 µM; active compounds read high.
In test [3] the target is Nuclear receptor coactivator 1 (Homo sapiens) (UniProt Q15788). The experiment in a line: SRC1 coactivator transcriptional activity inhibitors, confirmation, cell-based, luminescence, quadruplicate (AID 588820;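 active = mean inhibition above 46.68%, the untreated control wells mean plus 3 SD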;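 also: 0% = DMSO wells and 100% = gossypol 36 µM treated wells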). Conditions: HEK293 GAL4-SRC1 luciferase reporter, at 3.6 µM, active compounds read high.
Chain of Nuclear receptor coactivator 1 (Homo sapiens) (Q15788 whole entry, looked up, the tested form may be a part): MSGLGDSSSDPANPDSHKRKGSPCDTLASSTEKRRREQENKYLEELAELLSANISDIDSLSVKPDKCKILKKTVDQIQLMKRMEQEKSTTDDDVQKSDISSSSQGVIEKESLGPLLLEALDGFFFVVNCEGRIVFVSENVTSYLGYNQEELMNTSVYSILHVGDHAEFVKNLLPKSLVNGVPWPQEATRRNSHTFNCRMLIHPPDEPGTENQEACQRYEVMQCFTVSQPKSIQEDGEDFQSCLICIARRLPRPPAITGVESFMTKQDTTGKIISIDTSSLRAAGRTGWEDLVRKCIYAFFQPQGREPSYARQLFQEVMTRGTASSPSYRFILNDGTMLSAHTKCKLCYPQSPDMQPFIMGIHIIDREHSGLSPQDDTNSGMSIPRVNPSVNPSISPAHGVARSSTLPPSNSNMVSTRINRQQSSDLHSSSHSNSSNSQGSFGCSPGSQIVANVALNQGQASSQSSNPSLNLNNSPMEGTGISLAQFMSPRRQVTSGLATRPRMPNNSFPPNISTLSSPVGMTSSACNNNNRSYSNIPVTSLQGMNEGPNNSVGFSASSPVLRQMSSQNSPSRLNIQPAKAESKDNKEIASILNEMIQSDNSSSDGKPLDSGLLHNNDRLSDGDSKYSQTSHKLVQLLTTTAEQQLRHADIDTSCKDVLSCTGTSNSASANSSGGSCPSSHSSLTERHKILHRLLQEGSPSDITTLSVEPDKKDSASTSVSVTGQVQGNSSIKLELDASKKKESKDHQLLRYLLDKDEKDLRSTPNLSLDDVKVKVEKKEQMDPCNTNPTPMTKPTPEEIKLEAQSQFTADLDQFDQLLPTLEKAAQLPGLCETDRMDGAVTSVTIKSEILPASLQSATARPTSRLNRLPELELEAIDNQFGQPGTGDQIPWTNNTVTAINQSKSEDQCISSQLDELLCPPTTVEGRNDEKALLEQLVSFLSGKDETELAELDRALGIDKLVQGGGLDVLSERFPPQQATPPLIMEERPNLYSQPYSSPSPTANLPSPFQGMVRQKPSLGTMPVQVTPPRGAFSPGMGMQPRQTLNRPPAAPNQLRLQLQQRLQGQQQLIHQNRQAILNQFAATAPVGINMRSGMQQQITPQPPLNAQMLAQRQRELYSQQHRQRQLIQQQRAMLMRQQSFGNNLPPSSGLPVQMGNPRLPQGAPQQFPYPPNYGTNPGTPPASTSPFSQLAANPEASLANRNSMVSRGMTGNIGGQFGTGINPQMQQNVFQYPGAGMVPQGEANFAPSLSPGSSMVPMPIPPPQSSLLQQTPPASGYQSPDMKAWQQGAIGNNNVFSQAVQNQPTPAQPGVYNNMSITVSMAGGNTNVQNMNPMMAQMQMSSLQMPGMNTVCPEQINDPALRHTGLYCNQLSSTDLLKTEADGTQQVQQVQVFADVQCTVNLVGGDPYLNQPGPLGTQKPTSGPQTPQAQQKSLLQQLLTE
The nature of test [4]: VP16 transactivation inhibitors, counter-screen for SRC1 inhibitor project, cell-based, luminescence, high throughput (AID 588824; in the data active = inhibition above about 25%). Conditions: cell-based VP16 transactivation luciferase luminescence; at 3.6 µM; active compounds read high.
Test [5] can be described thus: StAR promoter reporter inhibitors, counter-screen for LRH-1 inverse agonist project, cell-based, luminescence, high throughput (AID 651611; in the data active = inhibition above about 28%). Conditions: StAR promoter luciferase reporter counterscreen, at 3.6 µM, active compounds read high.
The target of test [6] is Nuclear receptor subfamily 5 group A member 2 (Homo sapiens) (UniProt O00482). In words: LRH-1 (NR5A2) inverse agonists, retest, confirmation, cell-based, luminescence (AID 651613; in the data active = inhibition above about 42%;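 also: HEK293T cells co-transfected with LRH-1 and StAR promoter luciferase reporter; 0% = vehicle wells and 100% = parental cells lacking receptor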). The note with it: cell-based LRH-1 luciferase reporter, inverse agonism; at 3.6 µM; active compounds read high.
Chain of Nuclear receptor subfamily 5 group A member 2 (Homo sapiens) (O00482 whole entry, looked up): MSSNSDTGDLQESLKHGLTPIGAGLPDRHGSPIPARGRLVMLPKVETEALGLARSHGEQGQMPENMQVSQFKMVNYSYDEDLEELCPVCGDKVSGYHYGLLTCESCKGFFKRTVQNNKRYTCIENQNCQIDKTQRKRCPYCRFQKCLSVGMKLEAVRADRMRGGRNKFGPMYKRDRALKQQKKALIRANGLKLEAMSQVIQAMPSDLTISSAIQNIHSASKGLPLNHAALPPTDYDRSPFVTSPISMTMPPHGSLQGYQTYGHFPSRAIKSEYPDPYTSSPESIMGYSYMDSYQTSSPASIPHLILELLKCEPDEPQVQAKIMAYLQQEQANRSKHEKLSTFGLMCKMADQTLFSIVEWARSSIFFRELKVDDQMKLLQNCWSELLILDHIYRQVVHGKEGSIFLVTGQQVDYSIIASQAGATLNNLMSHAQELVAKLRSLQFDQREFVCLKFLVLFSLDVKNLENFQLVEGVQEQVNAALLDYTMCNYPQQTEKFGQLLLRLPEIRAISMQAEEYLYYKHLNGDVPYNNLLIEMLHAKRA
Test [7] addresses Steroidogenic factor 1 (Homo sapiens) (UniProt Q13285). The experiment in a line: SF1 (NR5A1) inverse agonists, counter-screen for LRH-1 inverse agonist project, cell-based, luminescence, high throughput (AID 651614; in the data active = inhibition above about 44%;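 also: cells cotransfected with StAR promoter reporter and SF1 expression vector; 0% = vehicle on cells with receptor and 100% = vehicle on cells lacking receptor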). Conditions: cell-based SF1 luciferase reporter, at 3.6 µM, active compounds read high. For orientation: The purpose of a counterscreen is to sort out artefacts and off-target activity.

Test [8] in a line: VP16 transactivation reporter inhibitors, counter-screen for LRH-1 inverse agonist project, cell-based, luminescence, high throughput (AID 651615; in the data active = inhibition above about 33%). Conditions: Gal4-VP16 luciferase reporter cells, at 3.6 µM, active compounds read high.
Test [9] deals with transactivating tegument protein VP16 (Human herpesvirus 1). The experiment in a line: VP16 transactivation reporter inhibitors, counter-screen for SRC2 inhibitor project, cell-based, luminescence, single concentration (AID 652007; in the data active = inhibition above about 36%). The note with it: cell-based VP16 transactivation luciferase reporter, at 8.9 µM, active compounds read high.
The target in test [10] is Nuclear receptor coactivator 2 (Homo sapiens) (UniProt Q15596). In words: SRC2 coactivator transcriptional activity inhibitors, confirmation, cell-based, luminescence, HEK293, triplicate (AID 652008;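 active = mean inhibition above 46.5%, the solvent-only control mean plus 3 SD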;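 also: 0% = DMSO-treated cells and 100% = Gossypol at 36 µM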). Conditions: HEK293 GAL4-SRC2 luciferase reporter, at 8.9 µM, active compounds read high.
Chain of Nuclear receptor coactivator 2 (Homo sapiens) (Q15596 whole entry, looked up, the tested form may be a part): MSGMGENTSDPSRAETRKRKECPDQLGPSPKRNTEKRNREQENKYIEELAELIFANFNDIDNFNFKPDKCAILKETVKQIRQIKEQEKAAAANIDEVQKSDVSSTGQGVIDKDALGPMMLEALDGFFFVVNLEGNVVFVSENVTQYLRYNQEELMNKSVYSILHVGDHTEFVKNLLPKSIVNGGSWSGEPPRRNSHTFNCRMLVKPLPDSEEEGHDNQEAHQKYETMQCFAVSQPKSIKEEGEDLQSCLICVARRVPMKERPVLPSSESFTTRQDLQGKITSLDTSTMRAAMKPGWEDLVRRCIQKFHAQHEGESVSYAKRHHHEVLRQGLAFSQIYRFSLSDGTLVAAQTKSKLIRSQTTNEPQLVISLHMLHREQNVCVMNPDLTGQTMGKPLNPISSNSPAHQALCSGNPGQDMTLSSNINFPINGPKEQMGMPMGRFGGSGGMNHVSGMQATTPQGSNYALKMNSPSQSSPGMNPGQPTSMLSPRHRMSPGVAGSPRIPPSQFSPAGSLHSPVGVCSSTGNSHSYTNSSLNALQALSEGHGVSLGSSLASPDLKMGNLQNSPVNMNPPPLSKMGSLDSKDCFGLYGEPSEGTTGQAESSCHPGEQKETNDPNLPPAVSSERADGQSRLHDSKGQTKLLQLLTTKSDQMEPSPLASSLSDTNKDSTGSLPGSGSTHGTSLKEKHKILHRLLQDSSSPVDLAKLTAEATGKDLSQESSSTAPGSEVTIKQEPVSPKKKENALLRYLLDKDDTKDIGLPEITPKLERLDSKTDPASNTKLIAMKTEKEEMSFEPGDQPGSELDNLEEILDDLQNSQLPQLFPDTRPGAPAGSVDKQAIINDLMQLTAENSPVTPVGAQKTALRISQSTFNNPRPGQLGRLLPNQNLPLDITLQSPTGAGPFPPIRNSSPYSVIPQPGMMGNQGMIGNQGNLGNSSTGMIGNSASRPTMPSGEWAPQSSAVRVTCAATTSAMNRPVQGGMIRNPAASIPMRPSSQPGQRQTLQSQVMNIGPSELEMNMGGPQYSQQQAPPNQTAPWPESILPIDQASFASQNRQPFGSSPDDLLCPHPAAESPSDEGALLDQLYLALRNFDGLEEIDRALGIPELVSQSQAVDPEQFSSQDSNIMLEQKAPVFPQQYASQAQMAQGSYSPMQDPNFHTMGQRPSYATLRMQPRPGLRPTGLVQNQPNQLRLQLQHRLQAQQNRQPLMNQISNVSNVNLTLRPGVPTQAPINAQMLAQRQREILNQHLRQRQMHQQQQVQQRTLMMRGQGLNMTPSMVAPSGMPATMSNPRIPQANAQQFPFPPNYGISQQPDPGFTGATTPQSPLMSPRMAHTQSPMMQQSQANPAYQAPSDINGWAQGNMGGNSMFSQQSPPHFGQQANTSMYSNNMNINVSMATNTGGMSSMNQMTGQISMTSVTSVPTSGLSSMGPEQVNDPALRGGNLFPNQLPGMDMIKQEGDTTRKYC

A word on the inhibition: it is the drop in the measured response relative to a control, in per cent.

On to `Cc1c(/C(O)=C2/C(=O)C(=O)N(CCN3CCOCC3)C2c2ccccn2)cnn1-c1ccccc1` (stereo not given), for which the inhibition was 62.5% (active) in [1]; 41.7% (active) in test [2]; 54.5% (active) in test [3]; 26.1% (active) in test [4]; 68.9% (active) in test [5]; 24.3% in [6]. Besides, the inhibition is 75.2% (active) in test [7], 12.3% in test [8], 68.5% (active) in test [9] and 83.4% (active) in test [10].

Turning to `O=C(O)c1ccc(N/N=C/c2ccc3nccnc3c2)cc1`, the inhibition in test [1] is 17.8%; in test [2], 10.9%; in test [3], -44.9%; in test [4], 10.3%; in test [5], 48.4% (active); in test [6], 21.4%. In addition, the inhibition was 61% (active) in test [7], 14.8% in test [8], 42.2% (active) in test [9] and 75.5% (active) in test [10].

As for `COc1ccc2cc3c(N)nn(C(=O)c4ccccc4[N+](=O)[O-])c3nc2c1`, the inhibition in [1] was 76.5% (active); in test [2], 59.9% (active); in test [3] it was 64.8% (active); in [4], 61.3% (active); in test [5] it was 44.6% (active); in [6], 67.5% (active). Besides, the inhibition is 46.9% (active) in [7], 78% (active) in test [8], 3.64% in [9] and 46.6% (active) in [10].

For the compound `CCCN(CCC)C1=CC(=[N+]2CCCC2)CC(C)(C)C1`, the inhibition is 25.5% in [1]; 56.8% (active) in [2]; 36.1% in test [3]; 55.3% (active) in [4]; 38.3% (active) in test [5]; 106% (active) in test [6]. Further, the inhibition in [7] was 78.8% (active); in test [8], 86.6% (active); in test [9], 29%; in test [10], 18.8%.

Turning to `O=S(=O)(c1ccc(NC(=S)NCc2cccnc2)cc1)N1CCCCC1`, the inhibition was 91% (active) in test [1]; 72.3% (active) in test [2]; 77.6% (active) in [3]; 65.2% (active) in test [4]; 90.8% (active) in [5]; 102% (active) in test [6]. For the same compound, the inhibition in test [7] was 96.3% (active); in test [8], 88.6% (active); in test [9] it was 12.3%; in [10] it was 50.2% (active).

Consider `Cc1cc(C)c2c(N)c(C(=O)Nc3ncc(C)s3)sc2n1`, for which the inhibition in test [1] is 49.7% (active); in [2] it was 34.4% (active); in [3], -42.2%; in test [4], 24.3%; in [5], 36.9% (active); in [6], 14.3%. For the same compound, the inhibition in test [7] was 55.7% (active); in test [8] it was 4.69%; in test [9], 55.6% (active); in [10] it was 77.2% (active).

As for `CCOc1ccc(-c2noc(CCC(=O)O)n2)cc1`, the inhibition in [1] was 18.2%; in [2], 15.1%; in test [3], 18.5%; in test [4], 5%; in [5], 27.3%; in test [6] it was 38.4%. Also, the inhibition in test [7] was 23.1%; in [8], 23.4%; in [9] it was 71.3% (active); in test [10], 86.1% (active).

`Cc1cc(C)c2sc(NNC(=O)c3ccc(S(=O)(=O)N4CCc5ccccc5C4)cc3)nc2c1`: the inhibition in test [1] is 46.6% (active); in test [2], 41.1% (active); in [3] it was 50% (active); in test [4], 46.6% (active); in test [5] it was 68.6% (active); in [6] it was 89.6% (active). Besides, the inhibition in test [7] is 66.8% (active); in test [8], 66.6% (active); in [9], -4.24%; in [10] it was 29.3%.

With `O=C(N/N=C/c1c(O)ccc2ccccc12)c1cccnc1`, the inhibition in [1] is 71.2% (active); in test [2] it was 81.2% (active); in [3], 73.1% (active); in test [4], 80% (active); in [5], 88.5% (active); in [6] it was 102% (active). Besides, the inhibition in [7] was 89.4% (active); in test [8], 86.1% (active); in [9], 5.29%; in test [10], 20.7%.

Regarding `CC1CCC(C(C)C)C(OC(=O)Cn2c(-c3ccccc3)[n+](C)c3ccccc32)C1` (stereo not given), the inhibition is 74.8% (active) and 54.2% (active) in test [1]; 76.2% (active) and 68% (active) in [2]; 55.1% (active) and 49.6% (active) in [3]; 75.8% (active) and 65.7% (active) in test [4]; 54% (active) in [5]; 108% (active) in [6]. The inhibition was 83.8% (active) in [7], 94.5% (active) in [8], 49.1% (active) in test [9] and 30.4% in [10].

With `COC(=O)CCn1nnc(-c2ccc(C(C)C)cc2)n1`, the inhibition in [1] is 55.4% (active); in [2] it was 38.7% (active); in test [3] it was 40.5%; in [4], 35.6% (active); in test [5], 48.7% (active); in test [6], 55% (active). The inhibition is 46.7% (active) in test [7], 39.9% (active) in test [8], 58.8% (active) in test [9] and 92.6% (active) in test [10].

`CC(C)(C)c1ccc(C(=O)Nc2sc3c(c2C(=O)O)CCC3)cc1`: the inhibition is 48.4% (active) in [1]; 73% (active) in [2]; 42.3% in [3]; 73.4% (active) in test [4]; 77.2% (active) in test [5]; 95.7% (active) in test [6]. For the same compound, the inhibition in test [7] was 90.7% (active); in test [8], 77.3% (active); in test [9] it was 8.37%; in [10] it was 10.1%.

Regarding `CCn1c(C)cc(C(=O)CN2C(=O)c3ccccc3S2(=O)=O)c1C`, the inhibition is 30.1% in test [1]; 31.5% (active) in [2]; -18.2% in test [3]; 25% in [4]; 33.4% (active) in [5]; -16.2% in test [6]. For the same compound, the inhibition in test [7] is 28.1%; in test [8] it was 11%; in test [9], 46.9% (active); in test [10] it was 59.8% (active).

For the compound `Nc1ccc(-c2cc3ccccc3oc2=O)cc1`, the inhibition is 43.5% (active) in [1]; 20.6% in test [2]; 45% in test [3]; 18.9% in [4]; 52.2% (active) in [5]; 73.5% (active) in [6]. Moreover, the inhibition in test [7] was 65.2% (active); in [8] it was 34.1% (active); in test [9], 67.1% (active); in [10] it was 94.6% (active).

Turning to `C=C(C(=O)c1ccccc1)C(NC(C)(C)C)c1ccccc1` (stereo not given), the inhibition in test [1] was 45% (active); in [2], 90.4% (active); in [3], -116%; in [4] it was 90.2% (active); in test [5], 58.5% (active); in test [6] it was 93.7% (active). Besides, the inhibition in test [7] is 87.4% (active); in [8] it was 92.9% (active); in test [9], 78.7% (active); in test [10], 44.6%.
